Molecules are shown by their SMILES. “And” between values parts separate entries of the source, which are not always exact repeats. Equal values may be shown once. Inconclusive results are not listed. A number with no mark means an inactive call. The source made the active and inactive calls. Calls follow the shape of the dose curve; as a rule, active = well fitted curve in the direction sought with a large enough effect; inconclusive = small, poorly fitted or top-dose-only effect, or another doubt; inactive = no such curve, though single readings can be large; an effect the other way counts as inactive or inconclusive.

Here are results for 7 compounds from PubChem BioAssay (NCATS).

Test [1] addresses Cellular tumor antigen p53 (Homo sapiens) (UniProt P04637). As to the kind of experiment: Primary qHTS for small molecule compounds that upregulate eGFP-tagged delta133p53alpha (in N-terminal) cells. (AID 2060322).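 Also: series mostly up to about 56 µM; 0% = DMSO vehicle and 100% = reference activator; nearly all actives have a fitted effect of over 75% in size.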 The settings on record: NCI-H358 eGFP-delta133p53alpha fluorescence, 24 h; activation: stronger effect = higher value. The method, boiled down:
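NCI-H358 cells pre-induced 24 h with 10 ng/ml doxycycline to express N-terminal eGFP-delta133p53alpha, then dosed 24 h at 37C without doxycycline; fixed, Hoechst-stained, GFP intensity by laser scanning cytometry, normalized to DMSO (0%) and 57.5 uM 5-azacytidine (100%).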

Test [2] addresses Aldehyde dehydrogenase, mitochondrial (Homo sapiens) (UniProt P05091). Briefly: qHTS for Inhibitors of the Aldehyde Dehydrogenase Family (ALDH2) Primary screen (AID 2061308;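 also: plate controls were vehicle for no effect and reference inhibitor for full effect; nearly all actives have a fitted effect of over 55% in size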). (Quantitative high-throughput screening tests each substance at several concentrations.)
Test [3] addresses Retinaldehyde dehydrogenase 3 (Homo sapiens) (UniProt P47895). Briefly: qHTS for Inhibitors of the Aldehyde Dehydrogenase Family (ALDH1A3) Validation screen (AID 2061312). Also: % is scaled to controls: 0 for no effect and ±100 for the full control effect; nearly all actives have a fitted effect of over 45% in size.
Test [4] has the same target. Briefly: qHTS for Inhibitors of the Aldehyde Dehydrogenase Family (ALDH1A3) Primary screen (AID 2061315).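 Also: plate controls were DMSO vehicle for no effect and reference inhibitor for full effect.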
Test [5] is described as follows: BET inhibitor-based combinations targeting novel dependencies in MECOM-rearranged (r) AML: MV-4-11 cell line (AID 2202233). Also: nearly all actives have a fitted effect of over 45% in size. Also: potency is read from the fitted curve at half-maximal effect. The method in brief:
(§1)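 First, 500 cells per well were seeded; next, drugs were pinned as 11-point doses; then plates sat 48 hr in the incubator; finally CellTiter-Glo was added and luminescence read, with AUC and Z-AUC computed.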

A short description of test [6]: BET inhibitor-based combinations targeting novel dependencies in MECOM-rearranged (r) AML: HNT-34 cell line (AID 2202234).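 Also: plate controls were vehicle wells for no effect and cell-free wells for full effect; nearly all actives have a fitted effect of over 35% in size.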 The method in brief:
as §1

Test [7] in a line: BET inhibitor-based combinations targeting novel dependencies in MECOM-rearranged (r) AML: UCSD-AML1 cell line (AID 2202235).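 Also: series mostly up to about 46 µM; plate controls were DMSO vehicle wells for no effect and blank wells for full effect; nearly all actives have a fitted effect of over 40% in size.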 The method, boiled down: as §1
Test [8] is described as follows: BET inhibitor-based combinations targeting novel dependencies in MECOM-rearranged (r) AML: AML-191 cell line (AID 2202236; also: nearly all actives have a fitted effect of over 35% in size; also: potency is read from the fitted curve at half-maximal effect). The method, boiled down:
(§2)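 Each compound was tested at eleven concentrations on cells seeded at 500/well. After two days' incubation, ATP-based luminescence reported viability; responses relative to DMSO and blank wells yielded AUC and cell-line-centred Z-AUC.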

The nature of test [9]: BET inhibitor-based combinations targeting novel dependencies in MECOM-rearranged (r) AML: AML-194 cell line (AID 2202237; also: nearly all actives have a fitted effect of over 40% in size; also: potency is read from the fitted curve at half-maximal effect). The method, boiled down: as §2
The nature of test [10]: BET inhibitor-based combinations targeting novel dependencies in MECOM-rearranged (r) AML: OCI-AML3 cell line (AID 2202232). Also: nearly all actives have a fitted effect of over 35% in size. Also: potency is read from the fitted curve at half-maximal effect. The settings on record: Potency: OCI-AML3 viability. The method in brief:
as §2

Sequence of Cellular tumor antigen p53 (Homo sapiens) (P04637 whole entry, looked up): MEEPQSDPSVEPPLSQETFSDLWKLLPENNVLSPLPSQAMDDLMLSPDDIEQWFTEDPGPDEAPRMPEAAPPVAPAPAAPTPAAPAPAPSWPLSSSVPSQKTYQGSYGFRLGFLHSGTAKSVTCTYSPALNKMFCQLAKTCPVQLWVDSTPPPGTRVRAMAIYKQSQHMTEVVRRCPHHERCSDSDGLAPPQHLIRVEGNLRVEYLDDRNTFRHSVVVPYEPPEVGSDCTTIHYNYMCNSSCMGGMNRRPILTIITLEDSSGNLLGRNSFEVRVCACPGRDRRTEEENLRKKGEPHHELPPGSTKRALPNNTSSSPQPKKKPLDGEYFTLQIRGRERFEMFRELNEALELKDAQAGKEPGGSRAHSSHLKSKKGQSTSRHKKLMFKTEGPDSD

For `Cc1csc(NC(=O)c2sc3nc4c(c(C(F)(F)F)c3c2N)CCC4)n1`, the activation in [1] is -4.78%. The Potency result in test [2], in [3], in test [4], in [5], in test [6] and in test [7] was “inactive” each time. In addition, the Potency result in test [8] and in [9] was “inactive” throughout.

As to `COCCCOc1ccnc(CS(=O)c2nc3ccccc3[nH]2)c1C` (configuration not stated), the activation in test [1] is -8.47% and 40% and -11.5%. The Potency result in [2], in test [3], in [4], in [10], in test [6] and in test [7] was “inactive” each time. Further, the Potency entry in [8] and in test [9] was “inactive” in each case.

Consider `FC(F)(F)c1ccc(CNc2ccc(Cc3c[nH]c4ncccc34)cn2)cc1`, for which the activation in test [1] is 2.39%. Besides, the Potency result in test [2], in [3] and in test [4] was “inactive” throughout. The Potency is 20.9 µM (active) in test [10], 0.525 µM (active) in [5], 13.2 µM (active) in [8] and 16.6 µM (active) in test [9].

Take `CCCCn1c(=O)n(Cc2ccccc2F)c(=O)c2[nH]c(Cc3ccc(NC(C)=O)cc3)nc21`: in [1], the activation is 0.477%. The Potency entry in test [2], in test [3], in test [4], in test [10], in [5] and in test [7] was “inactive” throughout. The Potency result in [8] and in test [9] was “inactive” throughout.

As to `C[C@@]1(C(=O)Nc2ccc(F)nc2)CCCN1c1nc(Nc2cc(C3CC3)[nH]n2)c2cccn2n1`, the activation in [1] is 19.3%. The Potency entry in [2], in test [3] and in test [4] was “inactive” throughout. The Potency was 0.0742 µM (active) in [10], 2.95 µM (active) in test [5] and 1.48 µM (active) in test [9].

Regarding `CCOC(=O)C1=C(C)NC2=C(C(=O)CC(C)(C)C2)C1c1ccc(-c2ccccc2)cc1` (configuration not stated), the activation in test [1] is 5.7%. The Potency entry in [2], in test [3], in [4], in test [7], in [8] and in test [9] was “inactive” each time. The Potency in test [10] was 13.2 µM (active).

As for `CC#C[C@@H](CC(=O)O)c1ccc(OCc2cccc(-c3ccc(C(F)(F)F)cc3)c2)cc1`, the activation in [1] is -17.2%. Moreover, the Potency entry in test [2], in test [3], in test [4], in test [6] and in [7] was “inactive” in each case. Moreover, in [8], the Potency was 20.9 µM (active).
